Reference: PubChem BioAssay (NCI)
The panel holds about 83,000 compounds, 20% with a hit somewhere; the sample as a whole holds those more often.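 Cells were grown in 96-well plates and exposed to the test compound at a single concentration for 48 hours; results are reported as percent growth, with values below 10 considered active.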 The source made the active and inactive calls.

Assays:
Assay in all cases: NCI-60 one-dose screen, 48 h (100 = growth as untreated, 0 = no growth, -100 = all killed)
Conditions in all cases: 10 µM unless noted
DU-145 prostate = system: DU-145 prostate
K-562 leukemia = system: K-562 leukemia
MALME-3M melanoma = system: MALME-3M melanoma
MDA-MB-231 breast = system: MDA-MB-231 breast
RXF 393 renal = system: RXF 393 renal
SF-268 CNS = system: SF-268 CNS
SF-295 CNS = system: SF-295 CNS
SF-539 CNS = system: SF-539 CNS
UACC-257 melanoma = system: UACC-257 melanoma
M14 melanoma = system: M14 melanoma
HCT-15 colon = system: HCT-15 colon
HT29 colon = system: HT29 colon
SNB-75 CNS = system: SNB-75 CNS
SNB-19 CNS = system: SNB-19 CNS
U251 CNS = system: U251 CNS
PC-3 prostate = system: PC-3 prostate
SK-MEL-5 melanoma = system: SK-MEL-5 melanoma
UACC-62 melanoma = system: UACC-62 melanoma
LOX IMVI melanoma = system: LOX IMVI melanoma
SK-MEL-28 melanoma = system: SK-MEL-28 melanoma

Measured: growth

O=C1CCC(N2C(=O)c3cccc(NCCOCCOCCNC(=O)c4cc5c(o4)C(=O)c4ccccc4C5=O)c3C2=O)C(=O)N1 (stereo not given)
inactive: HCT-15 colon 55.1%
active: DU-145 prostate -97.8% | K-562 leukemia 8.5% | MALME-3M melanoma -95.2% | MDA-MB-231 breast -2.36% | RXF 393 renal -39.5% | SF-268 CNS -12.2% | SF-295 CNS -93.9% | SF-539 CNS -95.2% | UACC-257 melanoma -82.5% | M14 melanoma -66.4% | HT29 colon -16.8% | SNB-75 CNS -98.2% | SNB-19 CNS -24.3% | U251 CNS -42% | PC-3 prostate 6.46% | SK-MEL-5 melanoma -98.2% | UACC-62 melanoma -81.8% | LOX IMVI melanoma -74.1% | SK-MEL-28 melanoma -38.7%

Cc1c(NCC(=O)Nc2nc3ccccc3[nH]2)c(=O)n(-c2ccccc2)n1C
inactive: DU-145 prostate 112% | K-562 leukemia 101% | MALME-3M melanoma 98.4% | MDA-MB-231 breast 99.3% | RXF 393 renal 102% | SF-268 CNS 103% | SF-295 CNS 109% | SF-539 CNS 97.7% | UACC-257 melanoma 94.4% | M14 melanoma 105% | HCT-15 colon 94.5% | HT29 colon 105% | SNB-75 CNS 94.3% | SNB-19 CNS 97% | U251 CNS 96.7% | PC-3 prostate 92.7% | SK-MEL-5 melanoma 100% | UACC-62 melanoma 102% | LOX IMVI melanoma 97.1% | SK-MEL-28 melanoma 110%

Cc1nc(-c2ccccc2)cc2c(O)c(C(=O)N/N=C/Cc3ccccc3)[nH]c(=O)c12
inactive: DU-145 prostate 113% | K-562 leukemia 76.6% | MALME-3M melanoma 116% | MDA-MB-231 breast 113% | RXF 393 renal 127% | SF-268 CNS 103% | SF-295 CNS 117% | SF-539 CNS 103% | UACC-257 melanoma 94.5% | M14 melanoma 106% | HCT-15 colon 106% | HT29 colon 93.8% | SNB-75 CNS 90.7% | SNB-19 CNS 110% | U251 CNS 98.8% | PC-3 prostate 90% | SK-MEL-5 melanoma 107% | UACC-62 melanoma 109% | LOX IMVI melanoma 95.7% | SK-MEL-28 melanoma 115%

CCCCc1ccc(C(O)(CCN2CC3CCC(CC3)C2)c2ccccc2)cc1 (stereo not given)
inactive: DU-145 prostate 99.8% | K-562 leukemia 75.2% | MALME-3M melanoma 95.7% | MDA-MB-231 breast 99.1% | RXF 393 renal 96.2% | SF-268 CNS 97.1% | SF-295 CNS 102% | SF-539 CNS 101% | UACC-257 melanoma 95.2% | M14 melanoma 91.7% | HCT-15 colon 65.7% | HT29 colon 68.8% | SNB-75 CNS 116% | SNB-19 CNS 108% | U251 CNS 83.3% | PC-3 prostate 94.3% | SK-MEL-5 melanoma 101% | UACC-62 melanoma 108% | LOX IMVI melanoma 103% | SK-MEL-28 melanoma 102%

O=C(N/N=C/c1ccc2c(c1)OCO2)c1cnn2c1NC(c1ccccc1)C2 (stereo not given)
inactive: DU-145 prostate 60.9% | K-562 leukemia 29.8% | MALME-3M melanoma 55.1% | MDA-MB-231 breast 53.2% | SF-268 CNS 66% | SF-295 CNS 47.3% | SF-539 CNS 59.1% | UACC-257 melanoma 72.4% | M14 melanoma 42.7% | HCT-15 colon 28% | HT29 colon 26.7% | SNB-75 CNS 54.8% | SNB-19 CNS 62.9% | U251 CNS 69.6% | PC-3 prostate 50.2% | SK-MEL-5 melanoma 37.3% | UACC-62 melanoma 32.7% | LOX IMVI melanoma 26.4% | SK-MEL-28 melanoma 71.8%
active: RXF 393 renal 6.73%

O=C(N/N=C/c1ccc(OC(F)F)c(OC2CCCC2)c1)c1cnn2c1NC(c1ccccc1)C2 (stereo not given)
inactive: DU-145 prostate 85.7% | K-562 leukemia 38.6% | MALME-3M melanoma 108% | MDA-MB-231 breast 81.9% | RXF 393 renal 76.9% | SF-268 CNS 64.2% | SF-295 CNS 80.3% | SF-539 CNS 81% | UACC-257 melanoma 88.2% | M14 melanoma 82.9% | HCT-15 colon 51.1% | HT29 colon 81.7% | SNB-75 CNS 57.6% | SNB-19 CNS 79.9% | U251 CNS 82.1% | PC-3 prostate 61.7% | SK-MEL-5 melanoma 70.9% | UACC-62 melanoma 71.2% | LOX IMVI melanoma 68.1% | SK-MEL-28 melanoma 88.7%

COc1cc(CNCCCN2C(=O)c3ccc4c5c(ccc(c35)C2=O)C(=O)N(CCCNCc2cc(OC)c(OC)c(OC)c2)C4=O)cc(OC)c1OC
active: DU-145 prostate -95.6% | K-562 leukemia 7.69% | MALME-3M melanoma -87.1% | MDA-MB-231 breast -17.5% | RXF 393 renal -95.3% | SF-268 CNS -31.8% | SF-295 CNS -50.3% | SF-539 CNS -86.9% | UACC-257 melanoma -93% | M14 melanoma -89.8% | HCT-15 colon -29.4% | HT29 colon -47.6% | SNB-75 CNS -97.2% | SNB-19 CNS -92.3% | U251 CNS -74.5% | PC-3 prostate -54.8% | SK-MEL-5 melanoma -99.7% | UACC-62 melanoma -90.2% | LOX IMVI melanoma -85.6% | SK-MEL-28 melanoma -91.7%

CCCCc1ccc(NC(=O)C(F)(F)F)cc1
inactive: DU-145 prostate 100% | K-562 leukemia 85.8% | MALME-3M melanoma 140% | MDA-MB-231 breast 99.8% | RXF 393 renal 93.4% | SF-268 CNS 83.9% | SF-295 CNS 105% | SF-539 CNS 100% | UACC-257 melanoma 110% | M14 melanoma 105% | HCT-15 colon 105% | HT29 colon 99.8% | SNB-75 CNS 102% | SNB-19 CNS 106% | U251 CNS 97.4% | PC-3 prostate 101% | SK-MEL-5 melanoma 106% | UACC-62 melanoma 99.9% | LOX IMVI melanoma 95.5% | SK-MEL-28 melanoma 112%

C[C@]1(CO)C[C@@H](O)C[C@]2(C)[C@@H]1CC[C@@]13C[C@@H]4[C@@H](C[C@H]12)[C@]4(C)C3
inactive: DU-145 prostate 111% | K-562 leukemia 101% | MALME-3M melanoma 94.4% | MDA-MB-231 breast 98% | RXF 393 renal 119% | SF-268 CNS 100% | SF-295 CNS 104% | SF-539 CNS 99.4% | UACC-257 melanoma 106% | M14 melanoma 94.8% | HCT-15 colon 103% | HT29 colon 105% | SNB-75 CNS 88.9% | SNB-19 CNS 95.7% | U251 CNS 104% | PC-3 prostate 99% | SK-MEL-5 melanoma 99% | UACC-62 melanoma 94.1% | LOX IMVI melanoma 107% | SK-MEL-28 melanoma 103%

COc1cccc(C2C3=C(COC3=O)N(CCO)c3cc4c(cc32)CCC4)c1 (stereo not given)
inactive: K-562 leukemia 15.8% | MALME-3M melanoma 57.3% | SF-268 CNS 22.6% | UACC-257 melanoma 31.5% | SNB-19 CNS 11.3% | PC-3 prostate 23.5% | LOX IMVI melanoma 14.8% | SK-MEL-28 melanoma 46.8%
active: DU-145 prostate -26.5% | MDA-MB-231 breast -12% | RXF 393 renal -3.06% | SF-295 CNS -27.5% | SF-539 CNS -17.9% | M14 melanoma -13.7% | HCT-15 colon 2.3% | HT29 colon -28.2% | SNB-75 CNS -19.2% | U251 CNS 2.42% | SK-MEL-5 melanoma -16.2% | UACC-62 melanoma 8.14%

CCOC(=O)c1[nH]c2cc(Cl)ccc2c1[C@@H](C(=O)NC(C)(C)C)N(CC)C(=O)CCCCC#Cc1cccc2c1CN(C1CCC(=O)NC1=O)C2=O (stereo not given in full)
active: MALME-3M melanoma -12.6% | MDA-MB-231 breast -50.1% | RXF 393 renal -1.34% | SF-295 CNS -5.32% | HCT-15 colon -2.23% | HT29 colon 8.65% | SNB-75 CNS 0.961% | SK-MEL-5 melanoma -53.4% | LOX IMVI melanoma 8.52%
inactive: DU-145 prostate 32.8% | K-562 leukemia 17.5% | SF-268 CNS 25% | SF-539 CNS 29.6% | UACC-257 melanoma 28.4% | M14 melanoma 16.9% | SNB-19 CNS 28.2% | U251 CNS 27.8% | PC-3 prostate 11.7% | UACC-62 melanoma 27.2% | SK-MEL-28 melanoma 29.6%

Nc1nc2c(s1)CCc1c-2c(Br)n(Cc2ccccc2)c1Br
inactive: DU-145 prostate 109% | K-562 leukemia 15.4% | MALME-3M melanoma 37.8% | MDA-MB-231 breast 80.9% | RXF 393 renal 17.9% | SF-268 CNS 89.1% | SF-295 CNS 120% | SF-539 CNS 93.4% | UACC-257 melanoma 96.9% | M14 melanoma 91.8% | HCT-15 colon 50.8% | HT29 colon 97.6% | SNB-75 CNS 89.5% | SNB-19 CNS 105% | U251 CNS 91.6% | PC-3 prostate 89.1% | SK-MEL-5 melanoma 89.3% | UACC-62 melanoma 78.3% | LOX IMVI melanoma 86.1% | SK-MEL-28 melanoma 100%

CCOc1ccc(-c2cnnn2-c2nonc2-n2cccc2)cc1
active: DU-145 prostate -9.36% | K-562 leukemia 5.54% | MDA-MB-231 breast 4.16% | RXF 393 renal -30.1% | SF-295 CNS 8.24% | SF-539 CNS -19.5% | M14 melanoma 9.7% | HT29 colon 1.88% | SNB-75 CNS 5.23%
inactive: MALME-3M melanoma 52.6% | SF-268 CNS 50.7% | UACC-257 melanoma 65% | HCT-15 colon 22.6% | SNB-19 CNS 37% | U251 CNS 17.6% | PC-3 prostate 30.4% | SK-MEL-5 melanoma 24.7% | UACC-62 melanoma 35.6% | LOX IMVI melanoma 33.1% | SK-MEL-28 melanoma 37.5%

Nc1cc2[nH]c(=O)c3ccccc3c2cc1Br
inactive: DU-145 prostate 77% | K-562 leukemia 95% | MALME-3M melanoma 102% | MDA-MB-231 breast 53.2% | RXF 393 renal 85.4% | SF-268 CNS 86.3% | SF-295 CNS 95.6% | SF-539 CNS 74.6% | UACC-257 melanoma 109% | M14 melanoma 83.3% | HCT-15 colon 52.6% | HT29 colon 111% | SNB-75 CNS 57% | SNB-19 CNS 93.6% | U251 CNS 84% | PC-3 prostate 81.5% | SK-MEL-5 melanoma 67.2% | UACC-62 melanoma 80.7% | LOX IMVI melanoma 74.5% | SK-MEL-28 melanoma 97.8%
